From PubChem BioAssay (NCATS)
Inconclusive results are not listed. The source made the active and inactive calls. Unless noted, calls follow the shape of the dose curve; as a rule, active = well fitted curve in the direction sought with a large enough effect; inconclusive = small, poorly fitted or top-dose-only effect, or another doubt; inactive = no such curve, though single readings can be large; an effect the other way counts as inactive or inconclusive.

Experiments:
JEG-3 = experiment: Primary qHTS to identify gynecologic anti-cancer compounds using libraries of approved drugs and bioactive compounds (AID 1345084); conditions: Gynecologic cancer cell panel viability, ATPlite luminescence, 48 h; series mostly up to 57.5 µM; also: % is scaled to controls: 0 for no effect and ±100 for the full control effect; nearly all actives have a fitted effect of over 55% in size
Procedure, shortened: (§1)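 In this quantitative HTS, cell killing is estimated from loss of ATP-dependent luciferase light. Cells see five compound concentrations over a 48 h exposure.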

OV90 = experiment: as above; conditions: Gynecologic cancer cell panel viability, ATPlite luminescence, 48 h; series mostly up to 57.5 µM
Procedure, shortened: as §1

PA-1 = experiment: as above; conditions: Gynecologic cancer cell panel viability, ATPlite luminescence, 48 h; series mostly up to 57.5 µM
Procedure, shortened: as §1

Tov-21-G = experiment: as above; conditions: Gynecologic cancer cell panel viability, ATPlite luminescence, 48 h; series mostly up to 57.5 µM
Procedure, shortened: as §1

Tov112D = experiment: as above; conditions: Gynecologic cancer cell panel viability, ATPlite luminescence, 48 h; series mostly up to 57.5 µM
Procedure, shortened: as §1

[1] = Drug repurposing screens with cells derived from glioblastoma tumor samples (AID 1345199); conditions: GBM patient neurospheres viability, ATP luminescence, 48 h; also: % is scaled to controls: 0 for no effect and ±100 for the full control effect; nearly all actives have a fitted effect of over 40% in size
Procedure, shortened: (§2)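 Primary testing used CD133+ neurospheres from four GBM patients, seven concentrations, 48 h exposure and ATP-based viability; confirmation added three slower-growing patient lines.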

astro = experiment: as above; conditions: viability, ATP luminescence, 48 h; series mostly up to 45.9 µM
Procedure, shortened: as §2

[2] = target: Nuclear receptor subfamily 1 group I member 2 (Rattus norvegicus) (UniProt Q9R1A7); experiment: qHTS assay for small molecule activators of the rat pregnane X receptor (rPXR) signaling pathway (AID 651751; call rule not given here; also: 0% is about no effect); conditions: rPXR reporter cells, luciferase (One-Glo), 24 h
[3] = qHTS assay to identify inhibitors of the type 1 interferon - major histocompatibility complex class I in skeletal muscle: Counter screen cell viability and HiBit confirmation (AID 1347412); conditions: iHSKM muscle cells + IFN-b, HiBiT or CellTiter-Glo, 24 h; Viability; at 45.9 µM (top of the series); also: % is scaled to controls: 0 for no effect and ±100 for the full control effect; nearly all actives have a fitted effect of over 60% in size
Procedure, shortened: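 Luminescence read-out: Nano-Glo HiBiT lytic signal from C-terminally HiBiT-tagged HLA-B in CRISPR-edited human myoblasts, plus CellTiter Glo ATP as viability counter screen. IFN-beta 4.0 ng/ml; 24 hrs treatment at 37 C, 5% CO2.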

SKOV3 = experiment: Primary qHTS to identify gynecologic anti-cancer compounds using libraries of approved drugs and bioactive compounds (AID 1345084); conditions: Gynecologic cancer cell panel viability, ATPlite luminescence, 48 h; series mostly up to 57.5 µM; also: % is scaled to controls: 0 for no effect and ±100 for the full control effect; nearly all actives have a fitted effect of over 55% in size
Procedure, shortened: as §1

[4] = at 45.9 µM (top of the series), tumour line B
[5] = at 45.9 µM (top of the series), tumour line D
[6] = at 46 µM (top of the series), tumour line A
[7] = at 46.1 µM (top of the series), tumour line C

Nuclear receptor subfamily 1 group I member 2 (Rattus norvegicus), sequence (Q9R1A7 whole entry, looked up): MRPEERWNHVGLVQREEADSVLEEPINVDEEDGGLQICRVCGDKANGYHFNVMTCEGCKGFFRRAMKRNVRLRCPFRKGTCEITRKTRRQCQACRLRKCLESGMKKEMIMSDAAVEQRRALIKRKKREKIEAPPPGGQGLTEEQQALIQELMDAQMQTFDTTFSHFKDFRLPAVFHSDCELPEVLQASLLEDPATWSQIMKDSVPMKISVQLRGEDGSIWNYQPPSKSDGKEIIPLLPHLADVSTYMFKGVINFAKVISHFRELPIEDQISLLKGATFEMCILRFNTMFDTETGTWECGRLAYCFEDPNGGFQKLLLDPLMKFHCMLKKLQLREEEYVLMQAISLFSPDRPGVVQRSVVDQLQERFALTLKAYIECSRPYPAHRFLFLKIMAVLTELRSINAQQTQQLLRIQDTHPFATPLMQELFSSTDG

Cc1ccnc2c1NC(=O)c1cccnc1N2C1CC1
inactive: Potency (JEG-3) | Potency (OV90) | Potency (PA-1) | Potency (Tov-21-G) | Potency (Tov112D) | activity, negative = cell killing [1, 4] -8.19% | activity, negative = cell killing [1, 5] 4.3% | activity, negative = cell killing [1, 6] -21.5% | activity, negative = cell killing [1, 7] -3.33% | Potency (astro) | max response [2] -6.61%

COc1cc2ncnc(Nc3cccc(Cl)c3)c2cc1OC
inactive: Potency (JEG-3) | Potency (OV90) | Potency (PA-1) | Potency (Tov-21-G) | Potency (Tov112D) | activity change, negative = inhibition [3] -9.03%

CC(=O)[C@H]1CC[C@H]2[C@@H]3CC=C4C[C@@H](O)CC[C@]4(C)[C@H]3CC[C@]12C
inactive: Potency (JEG-3) | Potency (OV90) | Potency (PA-1) | Potency (SKOV3) | Potency (Tov-21-G) | Potency (Tov112D) | activity, negative = cell killing [1, 4] -3.14% | activity, negative = cell killing [1, 7] 6.87% | Potency (astro)

COCCCOc1cc(C[C@@H](C[C@H](N)[C@@H](O)C[C@H](C(=O)NCC(C)(C)C(N)=O)C(C)C)C(C)C)ccc1OC
inactive: Potency (JEG-3) | Potency (OV90) | Potency (PA-1) | Potency (SKOV3) | Potency (Tov-21-G) | Potency (Tov112D) | activity, negative = cell killing [1, 4] 9.07% | activity, negative = cell killing [1, 5] 12.6% | activity, negative = cell killing [1, 7] 3% | Potency (astro)

CC(N)C12CC3CC(CC(C3)C1)C2 (centres undefined)
inactive: Potency (JEG-3) | Potency (PA-1) | Potency (SKOV3) | Potency (Tov-21-G) | Potency (Tov112D) | activity, negative = cell killing [1, 4] -2.45% | activity, negative = cell killing [1, 5] -5.43% | activity, negative = cell killing [1, 7] 5.06%

COC(c1ccccc1)(c1ccccc1)[C@H](Oc1nc(C)cc(C)n1)C(=O)O
inactive: Potency (JEG-3) | Potency (OV90) | Potency (PA-1) | Potency (SKOV3) | activity, negative = cell killing [1, 4] -11% | activity, negative = cell killing [1, 5] -22.7% | activity, negative = cell killing [1, 6] -16.8% | activity, negative = cell killing [1, 7] 2.92% | Potency (astro)

O=NN(CCCl)C(=O)NC1CCCCC1
inactive: Potency (JEG-3) | Potency (OV90) | Potency (PA-1) | Potency (SKOV3) | Potency (Tov-21-G) | Potency (Tov112D) | activity, negative = cell killing [1, 4] -2.15% | activity, negative = cell killing [1, 5] -13.5% | activity, negative = cell killing [1, 7] -16.6% | Potency (astro)

S=P(N1CC1)(N1CC1)N1CC1
inactive: Potency (JEG-3) | Potency (PA-1) | Potency (SKOV3) | Potency (Tov-21-G) | Potency (Tov112D) | activity, negative = cell killing [1, 4] -13.6% | activity, negative = cell killing [1, 5] -2.85% | activity, negative = cell killing [1, 7] -0.68% | activity, negative = cell killing ([1]; at 91.6 µM (top of the series), tumour line B) -15.1% | activity, negative = cell killing ([1]; at 91.6 µM (top of the series), tumour line D) -14.2% | activity, negative = cell killing ([1]; at 99.2 µM (top of the series), tumour line C) -13% | Potency (astro) | max response [2] 2.63%

Clc1ccccc1CN1CCc2sccc2C1
inactive: Potency (JEG-3) | Potency (OV90) | Potency (SKOV3) | Potency (Tov-21-G) | Potency (Tov112D) | activity, negative = cell killing [1, 4] -14.5% | activity, negative = cell killing [1, 5] -10.5% | activity, negative = cell killing [1, 7] 4.64%
